Measured values taken from publication PMC5540273 (PLoS ONE, 2017).

Assays:
Settings in all cases: concentration: 1 μM, replicates: in singlicate; n = 1
RIPK5 = test system: RIPK5
ROCK1 = test system: ROCK1
ROCK2 = test system: ROCK2
ROS1 = test system: ROS1
[1] = test system: RPS6KA4(Kin.Dom.1-N-terminal)
[2] = test system: RPS6KA4(Kin.Dom.2-C-terminal)
[3] = test system: RPS6KA5(Kin.Dom.1-N-terminal)
[4] = test system: RPS6KA5(Kin.Dom.2-C-terminal)
[5] = test system: T1, RSK1(Kin.Dom.1-N-terminal)
T1 construct: gene RPS6KA1

[6] = test system: T2, RSK1(Kin.Dom.2-C-terminal)
T2 construct: gene RPS6KA1
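Also: KINOMEscan kinase panel screen.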

SMILES	%Inh (RIPK5) [%]	%Inh (ROCK1) [%]	%Inh (ROCK2) [%]	%Inh (ROS1) [%]	%Inh [1] [%]	%Inh [2] [%]	%Inh [3] [%]	%Inh [4] [%]	%Inh [5] [%]	%Inh [6] [%]
Cn1ccc2ncnc(Oc3ccc(NC(=O)Nc4ccncc4)c(Cl)c3)c21	0	0	0	0	0	0	13	0	0	0
CCc1nc(-c2cccc(C)c2)c(-c2ccnc(NCc3ccccc3)c2)s1	14	0	0	0	0	1	1	4	0	57
O=c1cc(N2CCOCC2)nc2n(Cc3cccc(F)c3)ccn12 [GSK2297430]	0	0	27	24	19	0	26	0	0	0
COc1cc2c(cc1OCCN1CCN(C)CC1)ncc1c3ccc(C#N)cc3[nH]c21	33	98.1	99.4	0	0	0	0	71	0	26
Cc1c2ccc(N(C)c3ccnc(Nc4cccc(S(N)(=O)=O)c4)n3)cc2nn1Cc1ccccc1.Cl.Cl [GW787226]	28	48	0	62	18	0	0	0	0	19
COc1ccc(S(=O)(=O)NC2CCN(c3cc(C)nc(Nc4cccc(C#N)c4)n3)CC2)cc1.O=C(O)C(F)(F)F [GSK1653539]	0	0	0	16	0	0	2	23	8	0
Cc1nnc(-c2ccc3ncc(-c4ccc(S(C)=O)cc4)n3c2)o1 (stereo not shown)	21	28	9	0	0	9	0	2	0	27
Cl.Oc1cccc(Nc2ccnc3cc(-c4ccncc4)ccc23)c1 [GW494601]	0	88	72	34	0	0	16	16	0	13
CN(C1=C(c2ccccc2)C(=O)NC1=O)c1ccccc1 [SB-334860]	15	0	0	4	10	0	7	12	4	13
Cc1ccc(NC(=O)c2ccnc(N3CCN(C)CC3)c2)cc1-c1ccc(C(=O)NCC2CC2)cc1 [GW775604]	0	41	0	0	10	0	0	0	0	0
O=C1NC(=O)C(N2CCc3ccccc32)=C1c1cccc(Cl)c1 [SB-408010]	9	0	0	0	4	0	9	0	0	11
CN1c2ccc(NCc3ccc(F)cc3)cc2-c2c(cnn2C)S1(=O)=O	0	0	0	0	0	0	0	0	0	20
Fc1ccc(-c2nn3c(OCC(F)(F)F)cccc3c2-c2ccncc2)cc1 [GW514784]	0	36	34	13	10	0	12	13	6	29
Cc1nnc(-c2ccc(C)c(-c3ccc(C(=O)Nc4ccc(NS(C)(=O)=O)cc4)cc3)c2)o1 [GW702865]	4	0	11	0	1	0	0	17	13	0
NCC(NC(=O)c1cc(-c2cn[nH]c2)c(-c2ccnc3[nH]ccc23)s1)c1ccccc1.O=C(O)C(F)(F)F.O=C(O)C(F)(F)F (stereo not shown) [GSK1325775]	16	100	99.9	0	47	43	13	60	24	5
Cn1cc(-c2ccc3c(c2)CCN3C(=O)Cc2ccccc2Cl)c2c(N)ncnc21 [GSK2608885]	13	1	0	86	36	0	32	3	99.2	30
